In the library only some 3.7% were active in any assay of this set; here they are far more common.
PfHsp90 yeast 2: inhibits growth of yeast expressing Plasmodium falciparum Hsp90; actives 0.32% (n = 310,000); inhibition, % at 9.4 µM; S. cerevisiae expressing PfHsp90, BacTiter-Glo ATP, 48 h; yeast lacking PDR1 and PDR3 efflux regulators; AID 504621;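 active = every replicate shows inhibition above about 80%, whatever the replicate mean, limit read from the data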
tim23-1 inh: growth inhibitors of tim23-1 mutant yeast | AID 463212 | actives 1.3% (n = 330,000) | inhibition, % at 20 µM | S. cerevisiae tim23-1 growth, BacTiter-Glo luminescence, 24 h;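 active = growth inhibition of the mutant yeast at or above 50%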;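 also: temperature-sensitive mutant grown at 25 °C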
NALP3 yeast inh: NALP3 inhibition in yeast | AID 2825 | Yeast reconstituted NLRP3/ASC/caspase-1, beta-gal luminescence, 24 h | actives 0.39% (n = 330,000) | inhibition, % at 10 µM;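 active = inhibition of 50% or more; inactive = inhibition below 50%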
tim10-1 inh: inhibits growth of tim10-1 mutant yeast | AID 463190 | inhibition, % at 20 µM | S. cerevisiae tim10-1 ts strain growth, BacTiter-Glo, 24 h | actives 2.2% (n = 330,000);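 active = inhibition of at least 40%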;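 also: mutant grown at 25 °C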
TIM10 inh: inhibits growth of TIM10 yeast strain | S. cerevisiae TIM10 strain growth, BacTiter-Glo luminescence, 24 h | inhibition, % at 10 µM | actives 1.4% (n = 330,000) | AID 463195;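 active = inhibition of 40% or more at the single tested concentration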;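 also: wild-type TIM10 isogenic control strain grown at permissive 25 °C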
tim10-1 confirm: tim10-1 yeast growth inhibition, confirmed. shares compounds with tim10-1 inh. S. cerevisiae tim10-1 ts strain growth, BacTiter-Glo, 24 h. inhibition, % at 20 µM. actives 56% (n = 7,400). AID 463213;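 active = inhibition of yeast growth at or above a set limit in either of two repeat tests at 20 µM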;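 also: tim10-1 mutant grown at permissive 25 °C to find synthetic lethal compounds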
TIM10 conf: TIM10 yeast growth inhibition, confirmed. shares compounds with TIM10 inh. S. cerevisiae tim10 strain growth, BacTiter-Glo luminescence, 24 h. inhibition, % at 10 µM. actives 63% (n = 4,600). AID 463215;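 active = inhibition of yeast growth at or above a set limit in either of two replicates at 10 µM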; also: this counterscreen used the strain with wild-type TIM10
tim23-1 conf: tim23-1 yeast growth inhibition, confirmed. shares compounds with tim23-1 inh. S. cerevisiae tim23-1 growth, BacTiter-Glo luminescence, 24 h. actives 83% (n = 4,400). inhibition, % at 20 µM;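 active = inhibition above about 39% in either of two replicate wells at 20 µM, limit read from the data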;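 also: temperature-sensitive tim23-1 mutant grown at 25 °C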
Hits are given with their value.

How did CCN1/C(=C\C=C\C2=[N+](CC)c3ccccc3C2(C)C)C(C)(C)c2ccccc21 do in these assays?
PfHsp90 yeast 2: inactive; tim23-1 inh: 57.7; NALP3 yeast inh: inactive; tim10-1 inh: 42.0; TIM10 inh: 46.5; tim10-1 confirm: inactive; TIM10 conf: inactive; tim23-1 conf: 40.0

Results for COc1ccccc1N1C(=O)NC(=O)/C(=C/c2ccc([N+](=O)[O-])s2)C1=O ?
tim23-1 inh: 67.4; NALP3 yeast inh: inactive; tim10-1 inh: 77.2; TIM10 inh: 73.5; tim10-1 confirm: 68.5; TIM10 conf: inactive; tim23-1 conf: 70.5

What do the screens show for `CC[n+]1c(/C=C/C=C/c2ccc(N(C)C)cc2)sc2ccccc21`?
PfHsp90 yeast 2: inactive; tim23-1 inh: 83.5; NALP3 yeast inh: inactive; tim10-1 inh: 85.4; TIM10 inh: 82.1; tim10-1 confirm: 89.8; TIM10 conf: 74.0; tim23-1 conf: 82.3

What do the screens show for `COC(=O)C1=C(c2ccc(Cl)c(C(F)(F)F)c2)C[C@@H]2CC[C@H]1N2C(=O)N1CCC(C)CC1`?
PfHsp90 yeast 2: inactive; tim23-1 inh: inactive; NALP3 yeast inh: inactive; tim10-1 inh: inactive; TIM10 inh: inactive

What do the screens show for `COc1cccc(N2C(=O)NC(=O)/C(=C/c3ccc([N+](=O)[O-])s3)C2=O)c1`?
PfHsp90 yeast 2: inactive; tim23-1 inh: 65.0; NALP3 yeast inh: inactive; tim10-1 inh: 72.8; TIM10 inh: 87.3; tim10-1 confirm: 69.2; TIM10 conf: inactive; tim23-1 conf: 78.0

What do the screens show for `Cn1c(O)c(C(=NCCN2CCCCC2)c2ccccc2Cl)c(=O)n(C)c1=O`?
tim23-1 inh: inactive; NALP3 yeast inh: inactive; tim10-1 inh: inactive; TIM10 inh: inactive

What do the screens show for `COc1cc(/C=C/[N+](=O)[O-])ccc1O`?
PfHsp90 yeast 2: inactive; tim23-1 inh: 77.0; NALP3 yeast inh: inactive; tim10-1 inh: 43.3; TIM10 inh: inactive; tim10-1 confirm: inactive; tim23-1 conf: 75.5

What do the screens show for `CCn1nc(/C=C/c2ccccc2)nc2c(=O)n(C)c(=O)nc1-2`?
PfHsp90 yeast 2: inactive; tim23-1 inh: 93.0; NALP3 yeast inh: inactive; tim10-1 inh: 92.6; TIM10 inh: 95.9; tim10-1 confirm: 94.6; TIM10 conf: 97.7; tim23-1 conf: 91.3

What do the screens show for `CC(C(=O)c1ccc(Cl)cc1Cl)n1cncn1` (centres undefined)?
PfHsp90 yeast 2: inactive; tim23-1 inh: inactive; NALP3 yeast inh: inactive; tim10-1 inh: inactive; TIM10 inh: inactive

Results for Cc1ccc(-c2nc3ccccc3c(=O)n2-c2ccncc2)cc1 ?
PfHsp90 yeast 2: inactive; tim23-1 inh: inactive; NALP3 yeast inh: inactive; tim10-1 inh: inactive; TIM10 inh: inactive

Results for CCOc1ccc(N2C(=O)NC(=O)/C(=C\c3cc(OC)c(OC)cc3[N+](=O)[O-])C2=O)cc1 ?
PfHsp90 yeast 2: inactive; tim23-1 inh: inactive; NALP3 yeast inh: inactive; tim10-1 inh: inactive; TIM10 inh: inactive

What do the screens show for `COc1ccc(N2C(=O)NC(=O)/C(=C/c3ccc([N+](=O)[O-])s3)C2=O)cc1`?
tim23-1 inh: 60.6; NALP3 yeast inh: inactive; tim10-1 inh: 62.3; TIM10 inh: 90.4; tim10-1 confirm: 70.8; TIM10 conf: 69.3; tim23-1 conf: 75.6

Results for CN1C(=O)C(=Cc2ccccc2OCCOc2ccc([N+](=O)[O-])cc2)C(=O)N(C)C1=O ?
PfHsp90 yeast 2: inactive; tim23-1 inh: 74.3; NALP3 yeast inh: inactive; tim10-1 inh: 49.6; TIM10 inh: 69.3; tim10-1 confirm: 42.0; TIM10 conf: 66.5; tim23-1 conf: 89.9

How did Cc1ccc(/C=C2\C(=O)NC(=S)N(c3ccc(F)cc3)C2=O)s1 do in these assays?
PfHsp90 yeast 2: inactive; tim23-1 inh: 54.6; NALP3 yeast inh: inactive; tim10-1 inh: 69.9; TIM10 inh: 43.1; tim10-1 confirm: 36.0; TIM10 conf: 37.8; tim23-1 conf: 72.0

What do the screens show for `COc1ccc(C2=NS(=O)(=O)N(C)C(C(=O)N3CCC4(CC3)OCCO4)=C2)cc1OC`?
PfHsp90 yeast 2: inactive; tim23-1 inh: inactive; NALP3 yeast inh: inactive; tim10-1 inh: inactive; TIM10 inh: inactive
